DT40 TDP1 CPT = growth inhibition of DT40 Tdp1-/-;hTDP1 cells with camptothecin (screen for TDP1 inhibitors); chicken DT40 Tdp1-/-;hTDP1 cells + 20 nM CPT, ATP luminescence, 48 h; Potency, µM (top dose mostly 46.2 µM), for inactives: at the highest dose activity change, negative = growth inhibition, actives largely listed as inhibitors; 420,000 tested, 12% active; note: potency is the fitted concentration of half-maximal effect; nearly all actives have a fitted effect of over 55% in size
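Chicken DT40 Tdp1-/- cells stably complemented with human TDP1 were seeded at 400 cells/well in medium containing 20 nM camptothecin, exposed to pin-transferred compounds, and grown at 37 °C for at least 48 hr. Viability was read as ATP luminescence.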
LDHA inh = LDHA (human) enzyme inhibition; purified LDHA, NADH/diaphorase-resazurin fluorescence; active compounds read low; activity change, % (values are at about 110 or 230 µM); 480,000 tested, 0.15% active; AID 1347041; in the data active = activity change below about -30%; inconclusive = mostly about -25% to -30%;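 note: plate controls were DMSO wells for no effect and wells without enzyme for full effect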
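Resorufin fluorescence (ex540/em590), read at 0 and 20 min after diaphorase/resazurin addition, reports the NADH left after a 5 min room-temperature reaction of 2 nM human LDH5 with 0.06 mM NADH and 0.2 mM pyruvate.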
TDP1 cell noCPT = qHTS for Inhibitors of human tyrosyl-DNA phosphodiesterase 1 (TDP1): qHTS in cells in absence of CPT. 420,000 tested, 15% active. DT40 Tdp1-/- hTDP1 cells, no CPT, ATP luminescence, 48 h. Potency, µM (series often up to 46.2 µM), for inactives: top-dose activity change, negative = growth inhibition, hits mostly inhibitors; note: potency is the fitted concentration of half-maximal effect; nearly all actives have a fitted effect of over 55% in size
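A cellular qHTS used chicken DT40 cells lacking endogenous Tdp1 but carrying stably transfected human TDP1. Compounds were applied without camptothecin, and cell growth kinetics were judged by ATP-dependent luminescence after ≥48 hr.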
RORgamma inh = ROR gamma (mouse) transcription inhibition; P51450; Drosophila S2 Gal4-RORgamma UAS-luciferase reporter, 20 h; Potency, µM (titrated, usually from 53.6 µM), without a hit: at the highest dose activity change, negative = inhibition, most hits filed as inhibitors; 310,000 tested, 5.4% active; AID 2551; note: potency is the fitted concentration of half-maximal effect; nearly all actives have a fitted effect of over 60% in size
Target sequence (P51450 whole entry, looked up, the tested form may be a part): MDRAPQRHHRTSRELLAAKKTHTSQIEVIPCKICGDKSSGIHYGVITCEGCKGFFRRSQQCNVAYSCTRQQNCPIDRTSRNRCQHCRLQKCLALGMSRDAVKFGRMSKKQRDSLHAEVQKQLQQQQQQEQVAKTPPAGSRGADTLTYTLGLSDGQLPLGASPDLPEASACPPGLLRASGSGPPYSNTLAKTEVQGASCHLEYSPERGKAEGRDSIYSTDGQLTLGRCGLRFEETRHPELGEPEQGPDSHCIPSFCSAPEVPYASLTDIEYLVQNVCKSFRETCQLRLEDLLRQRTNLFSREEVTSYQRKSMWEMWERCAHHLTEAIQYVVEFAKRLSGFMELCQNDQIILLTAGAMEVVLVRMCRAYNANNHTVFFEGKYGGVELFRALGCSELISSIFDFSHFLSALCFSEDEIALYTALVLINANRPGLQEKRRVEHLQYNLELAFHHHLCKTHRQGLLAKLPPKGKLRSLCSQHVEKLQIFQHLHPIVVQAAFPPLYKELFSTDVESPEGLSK
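Drosophila Schneider cells stably carrying a metallothionein-driven Gal4 DBD–ROR gamma fusion and a UAS-Photinus luciferase reporter were exposed to compound for 1 hr, then induced with copper sulfate (700 uM final) for 20 hr at ambient temperature before luminescence reading.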
Gal4-VP16 FLuc = inhibits Gal4-VP16 luciferase reporter, ROR gamma counter-screen. 310,000 tested, 3.5% active. Drosophila S2 Gal4-VP16 UAS-luciferase, luminescence, 20 h. Potency, µM (highest dose often 53.6 µM), for inactives: at the highest dose activity, negative = inhibition, actives largely listed as inhibitors. AID 2546;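 note: Gal4-VP16 expression switched on by copper sulfate through the metallothionein promoter; potency is the fitted concentration of half-maximal effect; nearly all actives have a fitted effect of over 50% in size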
IL1B secr inh = inflammasome signaling inhibition, IL-1 beta readout | THP-1 LPS/ATP IL-1B secretion, AlphaLISA, 16 h; active compounds read low | activity change, % at 57.5 µM | 360,000 tested, 4.7% active | AID 743279; in the data active = activity change below about -50%; inconclusive = mostly about -30% to -49%
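THP-1 cells pretreated 1 hr with compounds (up to 57.5 uM final), then stimulated with LPS (250 ng/mL final) plus ATP (1.25 mM final); secreted IL-1B measured by AlphaLISA after 16 hr, decreased signal indicating inhibition.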
An asterisk follows results filed as active; u = inconclusive; x = not tested or not shown; ! = not active in a repeat; [ ] = dose if it differs, or a comment. Hits are enriched below; roughly 18% of the tested compounds scored in any of these assays. Unless noted, calls come from the whole dose curve; as a rule, active = well fitted curve in the direction sought with a large enough effect; inconclusive = small, poorly fitted or top-dose-only effect, or another doubt; inactive = no such curve, though single readings can be large; an effect the other way counts as inactive or inconclusive. Unless noted, % is set by controls: 0 for no effect and ±100 for the full control effect.

SMILES	DT40 TDP1 CPT	LDHA inh	TDP1 cell noCPT	RORgamma inh	Gal4-VP16 FLuc	IL1B secr inh
Cc1c(C(=O)OCCOC(C)C)[nH]c2c1C(=O)CC(c1ccco1)C2 (stereo unspecified)	0.023µM*	4	0.0052µM*	u	-3%	97
O=c1c2ccccc2nc(/C=C/c2ccc(Br)cc2)n1CCO	u	-3	23µM*	x	x	-83*
O=C(O)C(c1c[nH]c2cc(Cl)ccc12)N1CCN(Cc2cccs2)CC1 (stereo unspecified)	x	14	x	x	x	x
COc1ccc(C(=O)/C=C/c2ccc(OC)c(O)c2)c(F)c1	u	3	16µM*	10µM*	u	-104*
O=C1c2[nH]nc(-c3ccccc3O)c2C(c2ccccc2)N1Cc1ccco1 (stereo unspecified)	23µM*	-1	21µM*	u	u	-26
CCN(CC)CCCNC(=S)N(Cc1cccnc1)Cc1cc2cccc(C)c2[nH]c1=O	2%	-7	-20%	7%	3%	u
Cn1c(O)c(N=Nc2ccccc2)c2ccccc21	-4%	10	-25%	-13%	3%	20
CCCCc1ccc(-n2nnnc2SCC(=O)Nc2cccc(OC)c2)cc1	x	-6	x	x	x	x
O=C(NCCCCc1ccccc1)C1CCCC1	-25%	-1	-17%	-21%[1.91 µM]	17%	-6
COCc1[nH]nc2c1C(c1ccc(OC)cc1)C(C#N)=C(N)O2 (stereo unspecified)	u	1	-18%	-17%	4%	-13
COC(=O)C(=O)CC(=O)c1ccc2c(c1)OCO2	x	4	x	x	x	x
Cc1cc(=O)n2[nH]c(-c3ccc(F)cc3)cc2n1	u	0	13µM*	-30%	-8%	-5
COc1cc(-c2[nH]ncc2CN2CCc3sccc3C2)cc(OC)c1OC	15µM*	-6	10µM*	33%	2%	42
COc1ccc(-c2noc(N3CCCC(C(=O)Nc4ccc(F)cc4F)C3)n2)cc1 (stereo unspecified)	u	1	u	12%	6%	-13
CCCOc1c(OC)cccc1C1CC(=O)Nc2cc3c(cc21)OCO3 (stereo unspecified)	u	3	21µM*	37%	-6%	2
O=C(CNC(=O)c1ccccc1O)N/N=C/c1cc(Br)ccc1OC(=O)/C=C/c1ccco1	7.3µM*	-12	4.6µM*	5.6µM*	-7%	77
Cc1ccc(NC(=O)NC(=O)CN(C)c2ccccc2)c(C)c1	x	-5	x	x	x	x
Cc1ccc(N(CC(=O)O)CC(=O)O)cc1	x	-17	x	x	x	x
Cc1ccc(C)c(N2CCN(C(=O)C3CCCN(S(=O)(=O)c4cnc[nH]4)C3)CC2)c1 (stereo unspecified)	u	-1	u	-15%	-1%	-13
CCCNC(=S)N1CCN(c2nc(-c3ccc(C)cc3)cs2)CC1	u	-6	u	-32%	u	-21
CCN1CCc2c(sc(NC(=O)Nc3cccc(C(C)=O)c3)c2C(N)=O)C1	x	23	x	x	x	x
CN(Cc1ccccc1)S(=O)(=O)c1ccc(Cl)c(C(=O)N2CCC(C(N)=O)CC2)c1	23µM*	-5	10µM*	x	x	26
CCc1sc(C(=O)N2CCN(c3ccc(F)cc3)CC2)cc1C	u	0	15µM*	7%	0%	4
CCCCN(C=O)c1c(CC)nc2c(OCc3cc(Cl)cc(Cl)c3)cccn12	u	1	u	x	x	-21
COc1ccc(N2C(=O)CC(Sc3nnc(-c4ccccc4F)n3C)C2=O)cc1 (stereo unspecified)	4.1µM*	-10	5.2µM*	u	u	18
SMILES	DT40 TDP1 CPT	LDHA inh	TDP1 cell noCPT	RORgamma inh	Gal4-VP16 FLuc	IL1B secr inh
CC(C)C[C@H](NC(=O)c1[nH]cnc1C(=O)Nc1ccccc1F)C(=O)OC(C)(C)C	-89%	5	23µM*	x	x	-2
COc1ccc(NC(=O)c2nn(C(C)C)c(=O)c3ccccc23)cc1	x	0	x	x	x	x
CCOc1ccc2nc(SC3CC(=O)N(c4ccc(OC)cc4)C3=O)sc2c1 (stereo unspecified)	2.9µM*	-1	4.6µM*	16µM*	u	-4
COC(=O)c1c(-c2ccc(Br)cc2)noc1N	-16%	-8	-20%	3%	3%	-20
Cc1cccc(Cn2c(-c3ccc[nH]c3=O)nc3ccccc32)c1	u	-1	21µM*	26%	u	-11
COc1cccc(Nc2nc3ccccc3nc2NS(=O)(=O)c2cc(C)ccc2C)c1	x	15	x	x	x	x
O=C(Nc1ccccc1)Nc1ccccc1	18µM*!	5	u	12%	u	-1
CSc1cccc(N/C=C/C(=O)c2ccc(C)c(C)c2)c1	x	6	x	x	x	x
CC(=O)NCc1ccc(-c2csc(Nc3cccc(C)c3)n2)o1	x	-2	x	x	x	x
CN(C)S(=O)(=O)N(CC(=O)N1CCN(Cc2ccccc2)CC1)c1ccccc1	u	-15	-12%	4%	-1%	16
COc1ccc(NC(=O)CSc2c3c(nc4ccccc24)CCC3)c(OC)c1	u	2	21µM*	27%	-1%	13
CNC(=O)c1ccc2c(c1)NC(=O)CS2	x	0	x	x	x	x
CC(C)(C)NC(=O)C(c1ccccc1F)n1c(=O)c(-c2cc3ccccc3[nH]2)nc2ccccc21 (stereo unspecified)	u	2	13µM*	x	x	4
O=C1OCC2=C1C(c1ccc(F)cc1)c1cc3c(cc1N2)OCO3 (stereo unspecified)	0.16µM*	-4	0.033µM*	-13%	-6%	56
